We go through 28 compounds from PubChem BioAssay (NCI).

What all share (assay): NCI-60 one-dose screen, 48 h (100 = growth as untreated, 0 = no growth, -100 = all killed)
Holding throughout (conditions): 10 µM unless noted

Experiment [1] has as its system NCI-H23 lung.
Experiment [2] relates to NCI-H226 lung.
Experiment [3] relates to NCI-H322M lung.
The test system of experiment [4] is HOP-62 NSCLC.
Experiment [5] deals with NCI-H460 lung.
The subject of experiment [6] is HOP-92 NSCLC.
For experiment [7], the system named is 786-0 renal.
For experiment [8], the system named is COLO 205 colon.
The subject of experiment [9] is A549/ATCC NSCLC.
For experiment [10], the system named is NCI-H522 lung.

This is part of a sample that, as a whole, favours compounds with a hit. Of some 83,000 tested, about 20% had one in any assay.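 Interpretation: 100, growth as untreated; towards 0, rising growth inhibition; 0, no net growth; 0 to -100, cell death. Compounds scoring below 10 were considered active.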 Unmarked numbers belong to inactive results. Activity calls are given as the source filed them.

With `O=C1c2cccc3cccc(c23)C(=O)N1CCCCCCCCCCN1C(=O)c2cccc3cccc(c23)C1=O`, the growth was 112% in [1]; 96.4% in experiment [2]; 111% in experiment [3]; 104% in experiment [4]; 102% in experiment [5]; 108% in experiment [6]. Also, the growth in experiment [7] is 109%; in experiment [8] it was 119%.
In the case of `CCN(CC)CCCCCCCCNc1c2ccc(Cl)cc2nc2ccc(OC)cc12`, the growth in [1] is -43.8% (active); in experiment [2], -21.4% (active); in experiment [3], -39.2% (active); in [4], -67.8% (active); in experiment [5], -51.6% (active); in [6], -75.9% (active). Besides, the figures for the growth in experiment [7] and in experiment [8] were -88.8% (active) and -84.6% (active), respectively.
Take `CCCCCCCCCCCCCC`: the growth is 92.5% in experiment [1]; 106% in experiment [2]; 105% in experiment [3]; 98.2% in experiment [4]; 108% in experiment [5]; 91.3% in [6]. The figures for the growth in [7] and in [8] were 99.4% and 108%, respectively.
Turning to `O=C(N/N=C/c1ccc([N+](=O)[O-])o1)c1ccc(O)cc1`, the growth is 41.5% in experiment [1]; 89.7% in [2]; 65.6% in [3]; 30.3% in experiment [4]; 18.8% in [5]; 103% in experiment [6]. For the same compound, the growth in experiment [9] is 36.9%; in [7] it was 63.4%.
For `Cc1nn(-c2ccccc2)c2nc3c(nc12)C1=NCCN1C(c1ccc(Cl)cc1)N3` (configuration not stated), the growth in experiment [1] is 92.8%; in [2], 86.2%; in experiment [3], 77.4%; in experiment [4], 87.7%; in experiment [5], 82.9%; in experiment [6] it was 30.2%. Besides, the figures for the growth in experiment [9], in [7] and in experiment [8] were 88.9%, 76.6% and -82.9% (active), respectively.
Regarding `CCOC(=O)C(CCCCC(NC(C)=O)(C(=O)OCC)C(=O)OCC)(NC(C)=O)C(=O)OCC`, the growth is 103% in experiment [1]; 105% in experiment [2]; 105% in experiment [3]; 102% in [4]; 103% in experiment [5]; 94.9% in experiment [6]. Further, the growth in experiment [7] is 99.4%; in [8] it was 107%.
On to `N#Cc1ccc(-c2ccc(-c3cccs3)o2)cc1F`, for which the growth in experiment [1] is 76.9%; in [2], 81.8%; in experiment [3] it was 83.3%; in experiment [4], 35.7%; in [5], 88.1%; in experiment [6], 50.5%. The results for the growth in [7] and in experiment [8] were 67.2% and 86.2%, respectively.
With `NNc1ccc(S(N)(=O)=O)cc1`, the growth was 90.7% in experiment [1]; 93.7% in experiment [2]; 110% in [3]; 91.2% in experiment [4]; 107% in experiment [5]; 85.3% in [6]. The growth was 103% in [7] and 105% in [8].
Take `COc1ccc(-c2cc(-c3cc4ccccc4oc3=O)n(-c3ccccc3)n2)cc1`: the growth in [1] was 79.3%; in experiment [2], 75.7%; in experiment [3], 78.1%; in experiment [4], 55.4%; in [5] it was 95.3%; in experiment [6] it was 67%. Moreover, the growth was -31.5% (active) in experiment [7] and 66.3% in experiment [8].
As to `N/C(=N\O)c1ncc(-c2ccc(C(F)(F)F)cc2)c(NC2CCCCCC2)n1`, the growth in [1] is -78.9% [100 µM] (active); in experiment [2], -42.4% [100 µM] (active); in [3] it was -95.8% [100 µM] (active); in [4], -74.2% [100 µM] (active); in experiment [5], -64.8% [100 µM] (active); in experiment [6], -89.5% [100 µM] (active). For the same compound, the figures for the growth in experiment [7] and in experiment [8] were -91.5% [100 µM] (active) and -58.2% [100 µM] (active), respectively.
For `O=P(O)(O)C(O)(Cc1cccnc1)P(=O)(O)O`, the growth is 93.1% in [1]; 111% in experiment [2]; 107% in [3]; 94.3% in experiment [4]; 111% in [5]; 114% in experiment [6]. The growth is 98.8% in experiment [9] and 108% in experiment [7].
In the case of `CC(=O)C1CCC2C3CC(C)=C4CC(O)CCC4(C)C3CCC12C` (configuration not stated), the growth in experiment [1] is 99.5%; in experiment [2] it was 93.4%; in experiment [3], 103%; in experiment [4], 124%; in experiment [5], 109%; in [6], 102%. Further, the growth is 99.6% in experiment [9] and 94.3% in experiment [7].
As for `COC(=O)[C@H](Cc1cn(C)cn1)NC(=O)[C@H](CC(C)C)NC(=O)Nc1cc(C(F)(F)F)cc(C(F)(F)F)c1`, the growth in [1] is -84.5% [100 µM] (active); in [2], -54.7% [100 µM] (active); in experiment [3] it was -97.8% [100 µM] (active); in experiment [4], -100% [100 µM] (active); in [5], -59.8% [100 µM] (active); in experiment [6], -98.2% [100 µM] (active). For the same compound, the growth in experiment [7] is -94.9% [100 µM] (active); in experiment [8], -84.4% [100 µM] (active).
With `Cc1cc2nc(CN)[nH]c2cc1C`, the growth in experiment [1] is 103%; in experiment [2], 105%; in experiment [3], 107%; in experiment [4] it was 98.9%; in experiment [5], 103%; in experiment [6], 84%. Moreover, the growth in experiment [7] was 97.4%; in experiment [8] it was 104%.
`CC(C)(C)c1cc(C[P+](c2ccccc2)(c2ccccc2)c2ccccc2)cc(C(C)(C)C)c1O`: the growth in experiment [1] is -6.21% (active); in [2], 32.3%; in experiment [3], -9.5% (active); in [4] it was 8.73% (active); in [5] it was 3.54% (active); in experiment [6], -32.6% (active). The values for the growth in experiment [7] and in experiment [8] were 8.5% (active) and -92.6% (active), respectively.
Consider `COc1cc(OC)c(C(=O)/C=C/c2cccc(OC(C)=O)c2)cc1CC=C(C)C`, for which the growth in experiment [1] is 72.2%; in experiment [2] it was 69.6%; in experiment [3], 98.9%; in experiment [4] it was 114%; in experiment [5], 89.4%; in experiment [6], 56.5%. For the same compound, the growth in [7] is 91.4%; in experiment [8], 111%.
As to `COc1cc2ccc(C(C)=O)cc2cc1OC`, the growth in [1] was 99.5%; in [2] it was 81.4%; in experiment [3] it was 104%; in [4], 81.8%; in [5] it was 100%; in [6], 86%. The values for the growth in [7] and in [8] were 107% and 97.1%, respectively.
With `O=C(Nc1cccc(-n2ccc3c(NC(=O)c4ccccc4)nccc32)c1)c1ccc(Cl)c(Cl)c1`, the growth was -31.3% (active) in experiment [1]; 31.1% in [2]; -61.6% (active) in experiment [3]; -82.2% (active) in experiment [4]; -67.8% (active) in [5]; -31.9% (active) in [6]. Also, the growth in [7] is -93% (active); in experiment [8], -27.7% (active).
Regarding `CCCCCc1c(C)[nH]c(/C=C2\N=C(c3ccc[nH]3)C=C2Oc2ccc(OC)cc2)c1C`, the growth in experiment [1] was -67.1% [100 µM] (active); in [2], -15.7% [100 µM] (active); in experiment [3], -6.72% [100 µM] (active); in experiment [4], -54.5% [100 µM] (active); in [5], -46.1% [100 µM] (active); in [6] it was -12.6% [100 µM] (active). For the same compound, the figures for the growth in experiment [7] and in [8] were -92.2% [100 µM] (active) and -83.9% [100 µM] (active), respectively.
As for `CC(C)(c1ccccc1)c1cc(O)c(C(C)(C)c2ccccc2)cc1O`, the growth in experiment [1] is 38%; in [2], 43.2%; in experiment [3] it was 59.7%; in experiment [4], 63%; in experiment [5], 21.9%; in [10], -2.05% (active). Besides, the growth was 28.5% in experiment [9], 30.5% in experiment [7] and 17% in experiment [8].
In the case of `O=C(c1ccc(OCCN2CCCCC2)cc1)c1c(-c2ccc(O)cc2)sc2cc(O)ccc12`, the growth is 82.5% in [1]; 92.3% in [2]; 114% in experiment [3]; 89.2% in experiment [4]; 93.5% in experiment [5]; 66.7% in experiment [6]. Also, the growth in experiment [9] is 91.6%; in experiment [7], 74.7%.
As for `COc1ccc(-n2nc(C(=O)Nc3ccc(F)cc3)nc2-c2cc(OC)c(OC)c(OC)c2)cc1`, the growth was 92.7% in [1]; 79.3% in experiment [2]; 78.5% in experiment [3]; 87.8% in experiment [4]; 98.4% in experiment [5]; 91.2% in experiment [6]. Further, the growth was 83.6% in experiment [7] and 102% in experiment [8].
Turning to `FC(F)(F)c1cc(-c2nnc3n2N=C(Cl)CS3)cc(C(F)(F)F)c1`, the growth in experiment [1] is 93%; in experiment [2], 99.8%; in [3] it was 111%; in experiment [4], 98.5%; in experiment [5], 107%; in experiment [6], 102%. For the same compound, the growth in experiment [7] was 93.5%; in experiment [8], 96.5%.
In the case of `C[N+](C)(C)CCCCCCCCCC[N+](C)(C)C`, the growth is 88.7% in experiment [1]; 95.6% in experiment [2]; 118% in [3]; 96.2% in experiment [4]; 98.2% in [5]; 103% in experiment [6]. For the same compound, the growth is 103% in experiment [9] and 109% in experiment [7].
For the compound `COc1ccc(/C=C/c2nc(NCCCN(C)C)c3ccccc3n2)cc1`, the growth in [1] was 73.6%; in [2], 103%; in experiment [3], 82.7%; in experiment [4], 83.9%; in [5] it was 33.2%; in experiment [6] it was 0.889% (active). Further, the growth is 91.2% in experiment [9], 78% in [7] and 85.9% in experiment [8].
Take `COc1cc(OC)cc(-c2ccc(-c3ccc(C(=N)N)s3)s2)c1`: the growth was -75.7% (active) in experiment [1]; -65.3% (active) in [2]; -86.7% (active) in experiment [3]; -88.1% (active) in experiment [4]; -71.6% (active) in experiment [5]; -71% (active) in [6]. Moreover, the growth was -80.4% (active) in [7] and -78.1% (active) in [8].
Regarding `COc1cc2c(cc1OC)-c1cc(OC)c(OC)cc1C(CN(C)C)C2` (configuration not stated), the growth in experiment [1] was 51.8% [100 µM]; in [2], 18.4% [100 µM]; in experiment [3], 38.9% [100 µM]; in [4] it was -57.2% [100 µM] (active); in experiment [5], 67.7% [100 µM]; in experiment [6], 21.4% [100 µM]. In addition, the growth in experiment [7] was 16.9% [100 µM]; in experiment [8] it was 100% [100 µM].
Turning to `O=[N+]([O-])c1ccc(Sc2nc(Cl)nc(NC3CCCC3)n2)cc1`, the growth in experiment [1] is -70.2% [100 µM] (active); in experiment [2], -44.4% [100 µM] (active); in [3], -92.2% [100 µM] (active); in experiment [4], -78.9% [100 µM] (active); in experiment [5], -51.1% [100 µM] (active); in [6], -74.7% [100 µM] (active). Further, the growth in [7] was -83.5% [100 µM] (active); in experiment [8] it was -61.5% [100 µM] (active).
